Data taken from PubChem BioAssay AID651621 (National Center for Advancing Translational Sciences (NCATS), 2012).
Calls of active or inactive are those of the source.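 How the source made its calls: active means inhibition of 60% or more at 11 µM; inconclusive means inhibition from 30% up to under 60% at 11 µM; inactive means inhibition below 30% at 11 µM.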

The molecules below were run against Ubiquitin carboxyl-terminal hydrolase 1 (Homo sapiens) + WD repeat-containing protein 48 (Homo sapiens) (UniProt O94782+Q8TAF3) (assay: Inhibitors of USP1/UAF1: SAR in USP1/UAF1 diubiquitin SDS-PAGE gel assay). Details: purified USP1/UAF1, K63 diubiquitin cleavage, at 11 µM, stronger effect = higher value.
Chain of Ubiquitin carboxyl-terminal hydrolase 1 (Homo sapiens) + WD repeat-containing protein 48 (Homo sapiens) (O94782 whole entry, looked up): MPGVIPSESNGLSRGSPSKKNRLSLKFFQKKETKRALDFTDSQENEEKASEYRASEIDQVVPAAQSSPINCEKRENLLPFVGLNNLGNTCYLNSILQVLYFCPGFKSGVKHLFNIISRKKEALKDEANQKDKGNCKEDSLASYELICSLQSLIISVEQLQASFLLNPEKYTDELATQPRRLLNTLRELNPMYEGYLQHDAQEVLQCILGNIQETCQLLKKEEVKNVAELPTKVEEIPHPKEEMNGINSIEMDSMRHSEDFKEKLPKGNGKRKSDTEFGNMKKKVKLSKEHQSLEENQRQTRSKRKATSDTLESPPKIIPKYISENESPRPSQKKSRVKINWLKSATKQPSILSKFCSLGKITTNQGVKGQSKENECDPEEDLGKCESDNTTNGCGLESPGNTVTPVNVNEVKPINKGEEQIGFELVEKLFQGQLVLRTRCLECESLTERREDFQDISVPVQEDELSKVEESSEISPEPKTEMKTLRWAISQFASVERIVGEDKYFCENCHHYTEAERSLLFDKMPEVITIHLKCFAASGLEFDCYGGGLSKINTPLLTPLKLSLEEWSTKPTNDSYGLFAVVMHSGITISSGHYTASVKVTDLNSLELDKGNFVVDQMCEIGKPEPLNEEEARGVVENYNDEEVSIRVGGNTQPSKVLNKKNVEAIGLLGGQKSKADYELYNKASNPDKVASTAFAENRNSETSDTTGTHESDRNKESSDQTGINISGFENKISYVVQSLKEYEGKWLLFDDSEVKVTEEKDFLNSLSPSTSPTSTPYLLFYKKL
Chain of Ubiquitin carboxyl-terminal hydrolase 1 (Homo sapiens) + WD repeat-containing protein 48 (Homo sapiens) (Q8TAF3 whole entry, looked up): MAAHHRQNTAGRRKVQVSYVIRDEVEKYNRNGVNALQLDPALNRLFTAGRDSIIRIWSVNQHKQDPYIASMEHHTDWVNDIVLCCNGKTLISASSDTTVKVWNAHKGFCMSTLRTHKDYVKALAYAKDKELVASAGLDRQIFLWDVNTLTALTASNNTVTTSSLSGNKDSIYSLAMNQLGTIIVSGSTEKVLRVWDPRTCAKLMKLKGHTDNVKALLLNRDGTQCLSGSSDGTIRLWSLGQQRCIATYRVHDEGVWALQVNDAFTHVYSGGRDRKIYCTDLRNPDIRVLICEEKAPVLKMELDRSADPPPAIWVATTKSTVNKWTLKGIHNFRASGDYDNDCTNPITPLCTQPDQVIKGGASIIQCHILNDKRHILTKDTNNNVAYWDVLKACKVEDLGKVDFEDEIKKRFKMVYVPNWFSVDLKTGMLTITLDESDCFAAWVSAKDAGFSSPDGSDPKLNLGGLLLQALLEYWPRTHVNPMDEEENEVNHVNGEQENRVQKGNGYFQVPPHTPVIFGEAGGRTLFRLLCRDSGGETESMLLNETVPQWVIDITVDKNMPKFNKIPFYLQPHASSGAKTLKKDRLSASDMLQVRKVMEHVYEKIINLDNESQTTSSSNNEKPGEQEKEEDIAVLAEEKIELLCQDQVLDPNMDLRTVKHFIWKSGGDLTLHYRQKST
Text: Deubiquitinating enzymes (DUBs) are a class of enzymes that can cleave isopeptide bond formed between the C-terminal carboxylate of ubiquitin and a lysine side-chain amino group on the target protein. Among them, ubiquitin specific proteases (USPs) constitute the largest DUB family. Human USPs are emerging as promising targets for pharmacological intervention because of their connection to a number of human diseases, including prostate, colon and breast cancer (1, 2), pediatric acute lymphoblastic leukemia (3), and familial cylindromatosis (4). The advantage of inhibiting USPs lies in the potential specificity of therapeutic intervention that can lead to better efficacy and reduce nonspecific side effects. In a collaboration between the University of Delaware and the NIH Chemical Genomics Center, a high-throughput screen assay was developed to screen for USP1/UAF1 inhibitors (5). This assay is a orthogonal assay that tested for activity in a USP1/UAF1 diubiquitin SDS-PAGE gel assay. NIH Chemical Genomics Center [NCGC] […]
The inhibition assay contains 100 nM for USP1/UAF1, 2 microM K63 linked diubiquitin, and inhibitors at varied concentrations (0.08 microM - 114 microM). […] The intensity of the individual diubiquitin and monoubiquitin band was quantified using Quantity One 4.3.1 (Biorad, Hercules, CA). The percentage of the conversion was determined and used to calculate the reaction rate. […]
With `Cc1cnc(-c2ccccc2C(C)C)nc1NCc1ccc(-n2ccnn2)cc1` the inhibition was 98.5% (active).
